Assay outcomes (PubChem)
Compounds with a hit are over-represented: about 1.2% of the library has one in this group of screens.
GSH bead fluor: compound fluorescence on glutathione beads, profiling panel, artefact control, biophysical, 488/530 nm, flow cytometry; GSH beads flow cytometry, compound fluorescence 488/530 nm; hits give high values; fluorescence (KMESF) at 10 µM; actives 0.25% (n = 190,000); in the data active means fluorescence above about 89;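 further: glutathione beads carrying GST-tagged Bcl family fusion proteins plus one bare bead set; values are compound well signal with DMSO vehicle wells as background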
RGS8-Gao reg: RGS8-Galphao binding modulators, primary screen, biochemical, multiplexed bead flow cytometry; actives lie on both sides; actives 0.34% (n = 220,000); Guanine nucleotide-binding protein G(o) subunit alpha (Homo sapiens), P09471; response (percent of control binding), % at 10 µM; AID 1423, 2008; in the data active means response below about 60% or above about 140%; inactive means in between;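 further: Galphao activated as the GDP aluminium fluoride complex binding bead-coupled RGS8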
Target sequence (P09471 whole entry, looked up): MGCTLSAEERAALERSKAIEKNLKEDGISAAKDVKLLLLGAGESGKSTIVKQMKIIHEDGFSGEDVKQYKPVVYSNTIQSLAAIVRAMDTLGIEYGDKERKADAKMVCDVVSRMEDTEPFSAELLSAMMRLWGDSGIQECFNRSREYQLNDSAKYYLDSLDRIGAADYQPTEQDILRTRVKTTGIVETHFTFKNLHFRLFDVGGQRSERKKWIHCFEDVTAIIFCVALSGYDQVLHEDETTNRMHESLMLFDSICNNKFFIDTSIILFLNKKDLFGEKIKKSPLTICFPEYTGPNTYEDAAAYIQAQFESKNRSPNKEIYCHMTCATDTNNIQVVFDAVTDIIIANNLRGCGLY
RGS4-Gao reg: modulators of RGS4 binding to Galphao, primary screen, biochemical, multiplexed bead flow cytometry. Guanine nucleotide-binding protein G(o) subunit alpha (Homo sapiens), P09471. actives lie on both sides. binding response (% of control), % at 10 µM. actives 0.33% (n = 220,000). AID 1415, 2008; in the data active means binding response below about 49% or above about 150%; inactive means in between;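 further: fluorescent Galphao activated with aluminum fluoride binding bead-coupled RGS4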
Avidin fluor: green autofluorescence of compounds with avidin beads – biophysical, 488/530 nm, flow cytometry, artefact control, profiling panel | compound fluorescence 488/530 nm; hits give high values | actives 0.38% (n = 220,000) | fluorescence (KMESF) at 10 µM; in the data active means fluorescence above about 47
RGS16-Gao: modulators of RGS16 binding to Galphao, primary screen, biochemical, human proteins, multiplexed bead flow cytometry. actives 0.38% (n = 220,000). AID 1441, 2008. binding response (% of control), % at 10 µM. bead-based flow cytometry RGS16-Galphao binding, fluorescence; actives lie on both sides. Regulator of G-protein signaling 16 (Homo sapiens) + Guanine nucleotide-binding protein …; call rule not given here;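 further: Galphao activated by GDP with aluminum fluoride before binding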
Target sequence (O15492 whole entry, looked up): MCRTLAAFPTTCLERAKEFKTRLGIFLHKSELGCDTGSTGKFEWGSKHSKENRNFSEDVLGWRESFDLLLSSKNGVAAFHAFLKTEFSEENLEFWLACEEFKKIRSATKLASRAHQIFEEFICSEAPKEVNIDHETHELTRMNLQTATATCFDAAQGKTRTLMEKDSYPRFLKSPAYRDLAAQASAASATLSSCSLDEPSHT
Target sequence (P09471 whole entry, looked up): as the sequence (P09471 whole entry, looked up) above
RGS7-Gao reg: RGS7-Galphao binding modulators, primary screen, biochemical, multiplexed bead flow cytometry | Guanine nucleotide-binding protein G(o) subunit alpha (Homo sapiens), P09471 | actives lie on both sides | binding response (% of control), % at 10 µM | actives 0.35% (n = 220,000) | AID 1439, 2008; in the data active means binding response below about 49% or above about 150%; inconclusive means no clear call, values can overlap the other calls; inactive means in between;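 further: fluorescent Galphao held in activated GDP-AlF4 state binding bead-coupled RGS7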
An asterisk follows results filed as active; ? = inconclusive; · = no result shown; + = active, no number; [ ] = remark or other dose.

SMILES | GSH bead fluor | RGS8-Gao reg | RGS4-Gao reg | Avidin fluor | RGS16-Gao | RGS7-Gao reg
CCc1nn(-c2ccccc2)c2c1-c1cc(OC)c(OC)cc1C1(N2)C(=O)Nc2ccccc21 (stereo unspecified) | 38 | 88 | 89 | 2 | 7 | 92
O=c1c2c(C(F)(F)F)cc(C(F)(F)F)nc2[nH]n1-c1ccccc1 | 89* | 99 | 106 | 5 | 97 | 102
CCOC(=O)C1(CCOC)CCN(C(=O)c2ccccc2-c2cccc(C)c2)CC1 | 15 | 99 | 102 | 12 | 97 | 100
CCCNc1[nH]c(=O)n(C)c(=O)c1N=O | 8 | 102 | 100 | 69* | 104 | 109
CC1(C)NC(=O)N(CC(=O)OCC(=O)Nc2cc(S(=O)(=O)N3CCCCCC3)ccc2Cl)C1=O | 9 | 103 | 101 | 6 | 105 | 102
COc1cc(C2/C(=C(/O)c3ccc(OCC(C)C)cc3)C(=O)C(=O)N2CCN(C)C)ccc1O (stereo unspecified) | 262* | 117 | 121 | 8 | 142 | 113
O=C(NCCN1CCN(Cc2ccc([N+](=O)[O-])cc2)CC1)C(=O)Nc1ccccc1 | 33 | 100 | 97 | 18 | 99 | 97
O=C(c1cc2ccccc2o1)N(C1CC1)C1(C(=O)Nc2ccccc2)CCCC1 | 15 | 100 | 100 | 9 | 99 | ?
Cc1ccc(SCC(=O)NC(=O)NCCC(C)C)c(C)c1 | 15 | 100 | 99 | 13 | 98 | 99
N#CC1=C(N)Oc2n[nH]c(-c3cccs3)c2C1c1cccs1 (stereo unspecified) | 16 | 101 | 103 | 48* | 101 | 109
COc1ccccc1NC(=O)N(Cc1ccccc1)C1=NCC(C)S1 (stereo unspecified) | 15 | 100 | 99 | 33 | 98 | 94
Cc1cccc(N2CCN(Cc3cc(=O)n4ccsc4n3)CC2)c1C | 21 | 100 | 96 | 7 | 96 | 96
CCCCn1c(SCC(=O)c2cc(OC)ccc2OC)nc2cc(S(N)(=O)=O)ccc21 | 260* | 100 | 105 | 7 | 106 | 109
Cc1nc2sc(C(c3ccccc3)N3CCN(C(=O)c4ccco4)CC3)c(O)n2n1 (stereo unspecified) | 71 | 102 | 101 | 7 | 102 | 103
Nc1cc2c(cc1C(=O)c1cccc(Br)c1)OCCO2 | 17 | 106 | 104 | 9 | 103 | 103
COc1ccc2cc(C(=O)C3CCCN(C(=O)/C=C/c4ccccn4)C3)ccc2c1 (stereo unspecified) | 10 | 100 | 102 | 11 | 99 | 104
O=C(c1ccccc1NS(=O)(=O)c1ccc(Cl)cc1)N1CCc2ccccc21 | 11 | 98 | 89 | 23 | 90 | 81
CN(c1ccccc1C(=O)O)S(=O)(=O)c1ccc2c3c(cccc13)C(=O)N2 | 18 | 100 | 96 | 19 | 94 | 96
CCN(CC)c1ccc2cc(-c3nc(-c4ccc(OC)cc4)cs3)c(=O)oc2c1 | 445* | 177*[activator] | 808*[activator] | 636* | 923*[activator] | +[activator]
CC1=CC(=O)C=C(C)C1=NOc1ccccc1[N+](=O)[O-] | 9 | 100 | 102 | 4 | 99 | 101
COc1cc(C(=O)N2CCN(C(=O)CC(C)C)CC2)cc(OC)c1OC | 28 | 97 | 110 | 120* | 101 | 131
C/C(=N\NC(=S)Nc1ccccc1C)c1ccc(O)cc1 | 12 | 102 | 102 | 11 | 103 | 101
O=C(c1ccc(OC2CCN(CCc3ccccc3)CC2)cc1)N1CCCC(CO)C1 (stereo unspecified) | 10 | 102 | 101 | 2 | 98 | 101
COc1ccc2nc(SCC(=O)Nc3ccccc3C#N)[nH]c2c1 | 20 | 102 | 101 | 6 | 97 | 97
Cc1ccc(Nc2c3c(nc4ncnn24)CCC3)cc1 | 37 | 98 | 105 | 82* | 101 | 142
SMILES | GSH bead fluor | RGS8-Gao reg | RGS4-Gao reg | Avidin fluor | RGS16-Gao | RGS7-Gao reg
CC[N+]1(CC)CC2=Cc3c(ccc4ccccc34)C(C)C2C1 (stereo unspecified) | · | 101 | 95 | 7 | 98 | ?
CC(C)Nc1cc(C(F)(F)F)nc(-c2ccccn2)n1 | 33 | 95 | 153*[activator] | 332* | 160 | 274*[activator]
O=C1c2ccccc2C(=O)N1CCc1nc2ccccc2c(=O)n1CCCn1ccnc1 | 272* | 105 | 108 | 8 | 120 | 104
Cc1ccccc1CSCC(=O)NC(=O)NCc1ccco1 | 261* | 101 | 91 | 6 | 104 | 92
CCOC(=O)c1cc(-c2ccc(C)cc2)n(CCC(=O)NC(C)CC)c1C (stereo unspecified) | 19 | 100 | 102 | 64* | 102 | 105
CC(C)(C)C(=O)Nc1nc2ccc(S(C)(=O)=O)cc2s1 | 8 | 99 | 101 | 25 | 101 | 100
CC(O)c1cccc(NC(=O)CCC(=O)O)c1 (stereo unspecified) | 261* | 98 | 99 | 6 | 101 | 102
CCOc1ccccc1N1C(=O)CC(Nc2ccc(N3CCOCC3)cc2)C1=O (stereo unspecified) | 245* | 79 | 64 | 1 | -173 | 79
CCO[C@H]1OC(C(=O)N2CCN(C)CC2)=C[C@@H](c2ccc(Br)cc2)[C@@H]1CCCO | 20 | 98 | 97 | 6 | 98 | 101
COc1cc(C)ccc1OCCOCCOc1ccccc1[N+](=O)[O-] | 10 | 96 | 91 | 13 | 87 | 95
Cc1nc(N2CCOCC2)c(C#N)c(C)c1Br | 260* | 100 | 103 | 7 | 101 | 102
COc1ccc(CN2CCN(c3ccc(F)cc3)CC2)c(OC)c1OC | 8 | 102 | 117 | 67* | 108 | 138
COC(=O)c1ccc(C2C(Oc3ccccc3)C(=O)N2CCc2ccc(F)cc2)cc1 (stereo unspecified) | 17 | 100 | 100 | 61* | 100 | 112
Cc1sc(NC(=O)c2cccs2)c(C(=O)OC(C)C)c1C | 102* | 106 | 110 | 5 | 108 | 105
CCSCCc1nnc(NC(=O)Nc2cccc(C(F)(F)F)c2)s1 | 10 | 103 | 103 | 11 | 101 | 100
COc1ccc(COCC(O)CN(Cc2ccccc2)C(C)C)cc1OC (stereo unspecified) | 11 | 95 | 94 | 12 | 91 | ?
CCCC(=O)Nc1nc2c(C)c(Cl)ccc2s1 | · | 97 | 94 | 6 | 96 | ?
CCCCN(CC)Cc1ccc(CNC(=O)Nc2ccc(OCC)cc2)o1 | 34 | 101 | 113 | 87* | 106 | 133
Cc1cccc(NC(=O)NNC(=O)c2sccc2-n2cccc2)c1 | 12 | 118 | 123 | 9 | 123 | ?
N#C/C(=C/c1ccc(N2CCCCC2)o1)C(=O)Nc1ccc(Cl)cc1 | 52 | 104 | 126 | 56* | 135 | 124
